Holding throughout (assay): DAPPL (digital affinity profiling via proximity ligation, sequencing); 10 mM Tris-HCl pH 7.5, 50 mM NaCl, 1 mM DTT, 4% glycerol, room temperature, 30 min; GST-TFs on glutathione beads, 16-mer random dsDNA library, 0.1% formaldehyde crosslink after washing; high values mean tight binding
One assay has as its target T1, FEV (Homo sapiens, UniProt Q99581 1-238).
T1 sequence: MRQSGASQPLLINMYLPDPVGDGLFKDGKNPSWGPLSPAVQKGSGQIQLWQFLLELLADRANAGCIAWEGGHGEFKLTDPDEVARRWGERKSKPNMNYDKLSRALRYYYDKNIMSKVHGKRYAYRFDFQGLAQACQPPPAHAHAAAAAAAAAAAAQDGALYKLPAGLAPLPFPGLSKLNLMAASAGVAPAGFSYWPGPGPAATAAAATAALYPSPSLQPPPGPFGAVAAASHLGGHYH
Particulars: protein: recombinant; tags: N-terminal GST; dsDNA, one strand shown. The essentials: (§1)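 Binding signal is each hexamer's read frequency for a factor divided by its frequency in the tag-only sample. The factors were GST-fused human transcription factors from yeast, captured on glutathione beads, DNA-barcoded and pooled with that sample. Pools were incubated with 200 nmole of a random double-stranded 16-mer DNA library in Tris/NaCl/DTT/glycerol buffer at room temperature for 30 min, then washed, crosslinked with 0.1% formaldehyde, proximity-ligated with BsaI/T4 ligase (1 h, 37 °C), PCR-amplified and sequenced on an Illumina NextSeq500.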

In another assay the target is ETV5 (Homo sapiens, UniProt P41161 1-510). To be noted: protein: recombinant; tags: N-terminal GST; dsDNA, one strand shown. The essentials: as §1
ETV5, sequence (P41161 whole entry): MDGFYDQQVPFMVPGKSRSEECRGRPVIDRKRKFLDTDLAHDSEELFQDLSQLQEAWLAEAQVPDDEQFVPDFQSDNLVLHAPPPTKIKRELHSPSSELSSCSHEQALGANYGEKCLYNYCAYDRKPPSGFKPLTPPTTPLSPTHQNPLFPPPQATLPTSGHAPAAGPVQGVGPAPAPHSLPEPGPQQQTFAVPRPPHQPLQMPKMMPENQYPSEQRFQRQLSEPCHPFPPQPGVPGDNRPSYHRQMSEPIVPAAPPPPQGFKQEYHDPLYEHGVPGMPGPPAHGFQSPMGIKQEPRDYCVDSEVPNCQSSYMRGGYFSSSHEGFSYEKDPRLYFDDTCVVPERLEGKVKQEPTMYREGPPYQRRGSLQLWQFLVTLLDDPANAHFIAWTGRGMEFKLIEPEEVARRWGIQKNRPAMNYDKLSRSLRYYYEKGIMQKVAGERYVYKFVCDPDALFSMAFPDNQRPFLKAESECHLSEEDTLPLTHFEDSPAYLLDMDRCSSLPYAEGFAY
A further assay concerns the target HSF1 (Homo sapiens, UniProt Q00613 1-529). Particulars: protein: recombinant; tags: N-terminal GST; chain copies: 3; dsDNA, one strand shown. The method, boiled down:
as §1

The next assay deals with T2, SPIC (Homo sapiens, UniProt Q8N5J4 1-248).
T2 sequence: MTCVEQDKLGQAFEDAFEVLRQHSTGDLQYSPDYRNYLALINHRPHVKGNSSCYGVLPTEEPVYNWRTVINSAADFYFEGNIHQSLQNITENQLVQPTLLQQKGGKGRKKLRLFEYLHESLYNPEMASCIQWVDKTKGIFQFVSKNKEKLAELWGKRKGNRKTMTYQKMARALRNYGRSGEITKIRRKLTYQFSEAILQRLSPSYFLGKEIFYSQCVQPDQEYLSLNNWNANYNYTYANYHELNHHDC
Particulars: protein: recombinant; tags: N-terminal GST; dsDNA, one strand shown. The essentials: as §1

In the next assay the target is ELF4 (Homo sapiens, UniProt Q99607 1-663). To be noted: protein: recombinant; tags: N-terminal GST; dsDNA, one strand shown. The method, boiled down: as §1
ELF4, sequence (Q99607 whole entry): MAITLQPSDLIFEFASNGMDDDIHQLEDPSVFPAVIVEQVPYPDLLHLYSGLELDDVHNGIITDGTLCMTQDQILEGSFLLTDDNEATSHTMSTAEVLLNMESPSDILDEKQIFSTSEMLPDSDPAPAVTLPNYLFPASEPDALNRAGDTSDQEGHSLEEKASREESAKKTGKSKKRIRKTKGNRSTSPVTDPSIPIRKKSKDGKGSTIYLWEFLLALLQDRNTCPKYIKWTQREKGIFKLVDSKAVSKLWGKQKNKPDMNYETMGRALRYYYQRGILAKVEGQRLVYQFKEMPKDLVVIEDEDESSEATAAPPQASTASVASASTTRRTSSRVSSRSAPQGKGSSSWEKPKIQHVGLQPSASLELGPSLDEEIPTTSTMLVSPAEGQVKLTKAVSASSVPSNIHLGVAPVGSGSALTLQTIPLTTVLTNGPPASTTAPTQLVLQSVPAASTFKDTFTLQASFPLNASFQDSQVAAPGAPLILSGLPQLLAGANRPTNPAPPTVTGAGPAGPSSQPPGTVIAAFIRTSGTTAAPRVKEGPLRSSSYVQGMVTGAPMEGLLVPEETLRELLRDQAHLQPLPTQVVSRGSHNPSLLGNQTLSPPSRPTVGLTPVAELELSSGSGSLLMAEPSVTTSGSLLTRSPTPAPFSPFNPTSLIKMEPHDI
In another assay the target is T3, ELK4 (Homo sapiens, UniProt P28324-2 1-405).
T3 sequence: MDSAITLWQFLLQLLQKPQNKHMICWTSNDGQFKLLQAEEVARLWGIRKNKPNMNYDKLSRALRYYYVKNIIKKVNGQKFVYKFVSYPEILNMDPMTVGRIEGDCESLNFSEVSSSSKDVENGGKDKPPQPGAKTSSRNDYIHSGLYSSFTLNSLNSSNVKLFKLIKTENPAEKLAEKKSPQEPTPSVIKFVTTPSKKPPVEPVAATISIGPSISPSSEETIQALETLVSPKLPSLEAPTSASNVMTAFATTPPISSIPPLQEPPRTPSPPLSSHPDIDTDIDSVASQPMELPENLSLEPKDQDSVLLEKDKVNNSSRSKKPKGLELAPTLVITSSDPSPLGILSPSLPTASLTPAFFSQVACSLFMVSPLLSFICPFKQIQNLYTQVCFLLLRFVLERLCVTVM
Particulars: protein: recombinant; tags: N-terminal GST; dsDNA, one strand shown. The essentials: as §1

The next assay addresses T4, ETV2 (Homo sapiens, UniProt O00321 1-342).
T4 sequence: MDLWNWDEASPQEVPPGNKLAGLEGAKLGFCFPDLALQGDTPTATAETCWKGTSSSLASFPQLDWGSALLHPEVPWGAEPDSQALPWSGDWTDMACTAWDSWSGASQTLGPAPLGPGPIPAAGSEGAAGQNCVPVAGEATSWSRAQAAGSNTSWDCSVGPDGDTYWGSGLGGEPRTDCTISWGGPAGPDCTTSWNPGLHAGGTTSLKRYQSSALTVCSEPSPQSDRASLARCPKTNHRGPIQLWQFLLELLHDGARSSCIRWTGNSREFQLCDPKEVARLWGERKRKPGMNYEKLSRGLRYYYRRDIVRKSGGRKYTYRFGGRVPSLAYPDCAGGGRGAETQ
To be noted: protein: recombinant; tags: N-terminal GST; dsDNA, one strand shown. The method, boiled down: as §1

In the next assay the target is T5, ELF3 (Homo sapiens, UniProt P78545 1-371).
T5 sequence: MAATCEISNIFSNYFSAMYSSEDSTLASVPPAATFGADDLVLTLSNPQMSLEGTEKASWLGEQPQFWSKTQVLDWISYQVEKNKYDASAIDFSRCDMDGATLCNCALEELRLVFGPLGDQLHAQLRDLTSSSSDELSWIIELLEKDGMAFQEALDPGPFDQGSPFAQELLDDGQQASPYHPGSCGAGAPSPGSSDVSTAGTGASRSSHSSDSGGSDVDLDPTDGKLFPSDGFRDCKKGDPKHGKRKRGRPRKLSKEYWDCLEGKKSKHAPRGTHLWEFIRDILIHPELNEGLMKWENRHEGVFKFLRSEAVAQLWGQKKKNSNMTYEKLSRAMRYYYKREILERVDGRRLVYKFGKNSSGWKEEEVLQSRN
Particulars: protein: recombinant; tags: N-terminal GST; dsDNA, one strand shown. The method, boiled down:
as §1

The next assay has as its target CRX (Homo sapiens, UniProt O43186 1-299). Particulars: protein: recombinant; tags: N-terminal GST; dsDNA, one strand shown. The method, boiled down:
as §1

Another assay has as its target ETV1 (Homo sapiens, UniProt P50549 1-477). To be noted: protein: recombinant; tags: N-terminal GST; dsDNA, one strand shown. The essentials:
as §1

In another assay the target is T6, ERF (Homo sapiens, UniProt P50548 1-548).
T6 sequence: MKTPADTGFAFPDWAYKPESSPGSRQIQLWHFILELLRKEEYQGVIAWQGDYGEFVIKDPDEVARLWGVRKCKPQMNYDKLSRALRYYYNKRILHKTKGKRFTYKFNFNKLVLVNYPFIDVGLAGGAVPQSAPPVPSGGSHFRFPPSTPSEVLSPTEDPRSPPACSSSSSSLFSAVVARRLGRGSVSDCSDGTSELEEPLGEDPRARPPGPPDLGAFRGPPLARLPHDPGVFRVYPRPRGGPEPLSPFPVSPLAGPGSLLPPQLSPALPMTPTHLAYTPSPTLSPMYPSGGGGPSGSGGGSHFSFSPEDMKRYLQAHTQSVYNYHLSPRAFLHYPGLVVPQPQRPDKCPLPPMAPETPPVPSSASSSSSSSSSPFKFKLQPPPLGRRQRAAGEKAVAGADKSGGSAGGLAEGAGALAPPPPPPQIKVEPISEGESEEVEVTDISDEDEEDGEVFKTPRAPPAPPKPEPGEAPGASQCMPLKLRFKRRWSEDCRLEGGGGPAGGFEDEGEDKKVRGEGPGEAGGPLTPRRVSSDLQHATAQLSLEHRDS
Particulars: protein: recombinant; tags: N-terminal GST; dsDNA, one strand shown. The essentials: as §1

The next assay concerns the target T7, ETV3L (Homo sapiens, UniProt Q6ZN32 1-361).
T7 sequence: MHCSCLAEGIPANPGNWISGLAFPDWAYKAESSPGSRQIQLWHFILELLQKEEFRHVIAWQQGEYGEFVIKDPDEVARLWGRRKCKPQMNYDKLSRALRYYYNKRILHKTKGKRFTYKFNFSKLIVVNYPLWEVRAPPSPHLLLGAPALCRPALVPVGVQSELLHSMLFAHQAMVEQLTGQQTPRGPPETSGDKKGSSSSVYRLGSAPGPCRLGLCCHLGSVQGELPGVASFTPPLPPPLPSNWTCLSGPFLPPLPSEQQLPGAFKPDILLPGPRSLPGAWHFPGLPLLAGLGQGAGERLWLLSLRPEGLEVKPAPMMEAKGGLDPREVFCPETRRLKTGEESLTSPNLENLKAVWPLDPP
Particulars: protein: recombinant; tags: N-terminal GST; dsDNA, one strand shown. The essentials:
as §1

A further assay concerns the target T8, ETS2 (Homo sapiens, UniProt P15036 1-469).
T8 sequence: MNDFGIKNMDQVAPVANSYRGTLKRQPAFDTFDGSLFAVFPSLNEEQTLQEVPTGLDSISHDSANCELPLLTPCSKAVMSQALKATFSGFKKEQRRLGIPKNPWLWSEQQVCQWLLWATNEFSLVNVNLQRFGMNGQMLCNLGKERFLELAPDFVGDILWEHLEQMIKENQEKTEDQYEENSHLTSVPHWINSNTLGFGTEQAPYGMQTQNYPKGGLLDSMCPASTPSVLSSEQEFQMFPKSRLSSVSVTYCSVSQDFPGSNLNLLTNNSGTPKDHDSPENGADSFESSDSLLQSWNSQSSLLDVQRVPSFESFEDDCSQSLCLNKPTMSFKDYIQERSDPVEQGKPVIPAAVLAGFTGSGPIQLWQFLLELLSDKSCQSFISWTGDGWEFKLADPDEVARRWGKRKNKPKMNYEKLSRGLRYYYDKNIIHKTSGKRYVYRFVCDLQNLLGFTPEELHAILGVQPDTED
Particulars: protein: recombinant; tags: N-terminal GST; dsDNA, one strand shown. The essentials:
as §1

A further assay concerns the target T9, SPDEF (Homo sapiens, UniProt O95238 1-335).
T9 sequence: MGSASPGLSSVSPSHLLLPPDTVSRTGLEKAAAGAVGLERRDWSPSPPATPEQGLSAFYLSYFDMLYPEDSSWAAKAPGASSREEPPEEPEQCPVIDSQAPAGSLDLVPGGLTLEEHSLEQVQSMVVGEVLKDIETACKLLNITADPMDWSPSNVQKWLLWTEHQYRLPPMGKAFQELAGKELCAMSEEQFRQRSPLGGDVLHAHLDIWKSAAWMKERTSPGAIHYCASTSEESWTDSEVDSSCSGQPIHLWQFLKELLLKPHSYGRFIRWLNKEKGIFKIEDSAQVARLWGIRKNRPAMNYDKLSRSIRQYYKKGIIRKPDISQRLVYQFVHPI
Particulars: protein: recombinant; tags: N-terminal GST; dsDNA, one strand shown. The essentials:
as §1

The next assay has as its target T10, ETV7 (Homo sapiens, UniProt Q9Y603 1-341).
T10 sequence: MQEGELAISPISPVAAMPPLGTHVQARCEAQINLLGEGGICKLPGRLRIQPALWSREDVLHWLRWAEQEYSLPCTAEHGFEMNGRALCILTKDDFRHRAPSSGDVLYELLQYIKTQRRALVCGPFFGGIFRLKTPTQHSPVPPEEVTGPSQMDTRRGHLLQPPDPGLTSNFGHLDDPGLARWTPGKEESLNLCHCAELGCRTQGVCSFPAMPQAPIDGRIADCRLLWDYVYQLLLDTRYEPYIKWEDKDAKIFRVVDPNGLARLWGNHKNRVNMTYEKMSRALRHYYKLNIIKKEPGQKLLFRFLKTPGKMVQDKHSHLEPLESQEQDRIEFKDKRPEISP
Particulars: protein: recombinant; tags: N-terminal GST; dsDNA, one strand shown. The essentials:
as §1

Another assay addresses T11, ELF5 (Homo sapiens, UniProt Q9UKW6-2 1-255).
T11 sequence: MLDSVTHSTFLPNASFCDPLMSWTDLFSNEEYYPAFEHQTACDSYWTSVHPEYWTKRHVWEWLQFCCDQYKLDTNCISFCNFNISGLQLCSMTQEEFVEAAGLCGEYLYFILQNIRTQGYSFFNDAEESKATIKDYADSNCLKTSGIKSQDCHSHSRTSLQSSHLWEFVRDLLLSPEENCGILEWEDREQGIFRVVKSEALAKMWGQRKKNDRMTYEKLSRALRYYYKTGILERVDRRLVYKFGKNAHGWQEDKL
To be noted: protein: recombinant; tags: N-terminal GST; dsDNA, one strand shown. The essentials:
as §1

Another assay has as its target T12, ETV3 (Homo sapiens, UniProt P41162-2 1-143).
T12 sequence: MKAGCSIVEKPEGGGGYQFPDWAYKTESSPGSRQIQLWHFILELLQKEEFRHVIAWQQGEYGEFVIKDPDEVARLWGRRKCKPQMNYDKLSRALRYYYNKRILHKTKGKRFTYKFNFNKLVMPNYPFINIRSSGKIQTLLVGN
Particulars: protein: recombinant; tags: N-terminal GST; dsDNA, one strand shown. The method, boiled down:
as §1

A further assay concerns the target ETV6 (Homo sapiens, UniProt P41212 1-452). To be noted: protein: recombinant; tags: N-terminal GST; dsDNA, one strand shown. The method, boiled down:
as §1

The values below come from PMC7862700, “An all-to-all approach to the identification of sequence-specific readers for epigenetic DNA modifications on cytosine”.

HSF1, sequence (Q00613 whole entry): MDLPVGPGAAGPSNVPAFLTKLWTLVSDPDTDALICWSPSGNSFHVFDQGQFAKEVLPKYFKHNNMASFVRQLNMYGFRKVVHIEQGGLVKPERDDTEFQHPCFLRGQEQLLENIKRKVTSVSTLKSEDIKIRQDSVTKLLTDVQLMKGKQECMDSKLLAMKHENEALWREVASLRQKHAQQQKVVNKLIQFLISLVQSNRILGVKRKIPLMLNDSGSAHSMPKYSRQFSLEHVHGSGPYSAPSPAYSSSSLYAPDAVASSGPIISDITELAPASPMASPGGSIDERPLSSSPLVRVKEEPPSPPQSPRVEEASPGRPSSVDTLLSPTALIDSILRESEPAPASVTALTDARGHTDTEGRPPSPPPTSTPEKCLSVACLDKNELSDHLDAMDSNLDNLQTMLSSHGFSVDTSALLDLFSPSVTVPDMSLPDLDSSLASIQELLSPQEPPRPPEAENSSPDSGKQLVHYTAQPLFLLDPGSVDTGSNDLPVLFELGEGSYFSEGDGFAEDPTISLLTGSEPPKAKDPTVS
ETV6, sequence (P41212 whole entry): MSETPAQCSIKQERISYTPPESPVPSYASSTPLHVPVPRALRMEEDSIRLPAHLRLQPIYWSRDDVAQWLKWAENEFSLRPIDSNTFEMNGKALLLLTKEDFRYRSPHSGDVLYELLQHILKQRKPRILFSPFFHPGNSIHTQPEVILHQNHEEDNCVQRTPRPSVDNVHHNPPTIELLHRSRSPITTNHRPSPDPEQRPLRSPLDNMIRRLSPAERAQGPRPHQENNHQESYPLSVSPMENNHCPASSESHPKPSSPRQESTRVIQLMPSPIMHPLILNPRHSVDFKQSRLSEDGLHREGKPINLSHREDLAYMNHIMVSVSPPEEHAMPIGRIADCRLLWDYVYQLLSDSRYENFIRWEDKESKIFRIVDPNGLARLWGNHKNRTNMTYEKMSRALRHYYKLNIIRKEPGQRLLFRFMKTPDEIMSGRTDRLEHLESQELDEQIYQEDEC
CRX, sequence (O43186 whole entry): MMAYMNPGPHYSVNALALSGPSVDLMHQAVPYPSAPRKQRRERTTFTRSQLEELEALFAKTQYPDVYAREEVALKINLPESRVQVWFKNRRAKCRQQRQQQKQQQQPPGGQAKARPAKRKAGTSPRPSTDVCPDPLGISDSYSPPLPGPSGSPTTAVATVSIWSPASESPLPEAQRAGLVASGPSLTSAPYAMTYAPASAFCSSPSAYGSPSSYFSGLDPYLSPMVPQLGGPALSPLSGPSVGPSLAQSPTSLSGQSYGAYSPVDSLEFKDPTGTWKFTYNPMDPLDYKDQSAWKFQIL
ETV1, sequence (P50549 whole entry): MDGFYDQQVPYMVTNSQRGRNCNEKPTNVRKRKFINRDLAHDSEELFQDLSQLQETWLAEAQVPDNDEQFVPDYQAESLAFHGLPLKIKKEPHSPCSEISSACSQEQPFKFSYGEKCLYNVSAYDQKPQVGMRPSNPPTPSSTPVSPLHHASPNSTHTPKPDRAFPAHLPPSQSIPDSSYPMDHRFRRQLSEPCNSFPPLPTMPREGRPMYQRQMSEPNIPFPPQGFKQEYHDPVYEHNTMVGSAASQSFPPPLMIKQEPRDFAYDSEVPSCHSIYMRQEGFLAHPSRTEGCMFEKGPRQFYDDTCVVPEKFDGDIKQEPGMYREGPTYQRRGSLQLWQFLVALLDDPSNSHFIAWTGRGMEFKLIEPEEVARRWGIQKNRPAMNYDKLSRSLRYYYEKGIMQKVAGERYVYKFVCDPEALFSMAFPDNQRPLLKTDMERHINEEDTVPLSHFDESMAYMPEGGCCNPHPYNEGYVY

Take GGCTCT: the binding signal with FEV is 1.35 fold enrichment (6-mer frequency, TF over GST control); with ETV5 it was 1.19 fold enrichment (6-mer frequency, TF over GST control); with HSF1, 1.32 fold enrichment (6-mer frequency, TF over GST control); with SPIC it was 1.34 fold enrichment (6-mer frequency, TF over GST control); with ELF4 it was 1.37 fold enrichment (6-mer frequency, TF over GST control); with ELK4, 1.22 fold enrichment (6-mer frequency, TF over GST control). For the same sequence, the binding signal with ETV2 was 1.4 fold enrichment (6-mer frequency, TF over GST control); with ELF3, 1.44 fold enrichment (6-mer frequency, TF over GST control); in the assay with CRX it was 1.27 fold enrichment (6-mer frequency, TF over GST control); with ETV1, 1.42 fold enrichment (6-mer frequency, TF over GST control); with ERF, 1.36 fold enrichment (6-mer frequency, TF over GST control); with ETV3L it was 1.34 fold enrichment (6-mer frequency, TF over GST control). The binding signal with ETS2 is 1.2 fold enrichment (6-mer frequency, TF over GST control); with SPDEF, 1.13 fold enrichment (6-mer frequency, TF over GST control); with ETV7 it was 1.44 fold enrichment (6-mer frequency, TF over GST control); in the assay with ELF5 it was 1.15 fold enrichment (6-mer frequency, TF over GST control); with ETV3, 1.34 fold enrichment (6-mer frequency, TF over GST control); with ETV6 it was 1.3 fold enrichment (6-mer frequency, TF over GST control).
